# Results from publication PMC7862700, “An all-to-all approach to the identification of sequence-specific readers for epigenetic DNA modifications on cytosine”.
# Tests used:
# Experiment in all cases: DAPPL (digital affinity profiling via proximity ligation, sequencing); 10 mM Tris-HCl pH 7.5, 50 mM NaCl, 1 mM DTT, 4% glycerol, room temperature, 30 min; GST-TFs on glutathione beads, 16-mer random dsDNA library, 0.1% formaldehyde crosslink after washing; high values mean tight binding
# Conditions in all cases: protein: recombinant; tags: N-terminal GST; dsDNA, one strand shown
# SPIC = molecular target: T1, SPIC (Homo sapiens, UniProt Q8N5J4 1-248)
# T1 sequence: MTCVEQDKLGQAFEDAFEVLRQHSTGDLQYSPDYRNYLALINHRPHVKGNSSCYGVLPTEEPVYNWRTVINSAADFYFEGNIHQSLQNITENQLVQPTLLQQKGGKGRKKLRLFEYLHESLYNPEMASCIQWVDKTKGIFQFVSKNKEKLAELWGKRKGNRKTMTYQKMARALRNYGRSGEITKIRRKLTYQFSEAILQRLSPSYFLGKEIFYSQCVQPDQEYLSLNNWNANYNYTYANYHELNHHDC
# Method in brief: (§1)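 Pools were built from human transcription factors expressed in yeast as GST fusions, captured on glutathione beads and DNA-barcoded, along with a tag-only sample. Incubation with 200 nmole of a 16-mer random double-stranded DNA library lasted 30 min at room temperature in Tris/NaCl/DTT/glycerol buffer, and was followed by washing, 0.1% formaldehyde crosslinking, proximity ligation, PCR amplification and Illumina NextSeq500 sequencing. Binding signal is the quotient of each hexamer's read frequency for a factor and its frequency for the tag-only sample.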
# ELK1 = molecular target: T2, ELK1 (Homo sapiens, UniProt P19419 1-428)
# T2 sequence: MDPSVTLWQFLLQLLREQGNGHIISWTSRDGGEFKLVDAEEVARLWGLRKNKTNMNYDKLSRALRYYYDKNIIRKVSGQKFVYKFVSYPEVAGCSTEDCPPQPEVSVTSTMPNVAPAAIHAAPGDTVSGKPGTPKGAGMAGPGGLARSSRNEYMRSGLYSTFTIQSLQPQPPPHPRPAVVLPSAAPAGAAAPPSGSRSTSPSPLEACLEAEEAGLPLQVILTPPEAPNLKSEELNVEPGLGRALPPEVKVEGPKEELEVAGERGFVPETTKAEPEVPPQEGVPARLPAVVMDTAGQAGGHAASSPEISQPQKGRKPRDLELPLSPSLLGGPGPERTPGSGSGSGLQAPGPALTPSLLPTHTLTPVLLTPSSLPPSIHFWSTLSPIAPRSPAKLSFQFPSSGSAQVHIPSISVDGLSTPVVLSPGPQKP
# Method in brief: as §1
# EHF = molecular target: T3, EHF (Homo sapiens, UniProt Q9NZC4 1-300)
# T3 sequence: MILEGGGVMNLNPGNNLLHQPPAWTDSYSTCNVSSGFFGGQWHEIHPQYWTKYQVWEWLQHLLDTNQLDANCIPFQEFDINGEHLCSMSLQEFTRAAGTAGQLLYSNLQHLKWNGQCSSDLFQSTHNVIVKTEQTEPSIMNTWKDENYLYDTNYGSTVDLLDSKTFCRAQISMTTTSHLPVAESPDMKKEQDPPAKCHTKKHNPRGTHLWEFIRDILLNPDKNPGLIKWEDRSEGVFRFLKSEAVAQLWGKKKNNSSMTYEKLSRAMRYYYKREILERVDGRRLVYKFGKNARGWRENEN
# Method in brief: as §1
# ELK4 = molecular target: T4, ELK4 (Homo sapiens, UniProt P28324-2 1-405)
# T4 sequence: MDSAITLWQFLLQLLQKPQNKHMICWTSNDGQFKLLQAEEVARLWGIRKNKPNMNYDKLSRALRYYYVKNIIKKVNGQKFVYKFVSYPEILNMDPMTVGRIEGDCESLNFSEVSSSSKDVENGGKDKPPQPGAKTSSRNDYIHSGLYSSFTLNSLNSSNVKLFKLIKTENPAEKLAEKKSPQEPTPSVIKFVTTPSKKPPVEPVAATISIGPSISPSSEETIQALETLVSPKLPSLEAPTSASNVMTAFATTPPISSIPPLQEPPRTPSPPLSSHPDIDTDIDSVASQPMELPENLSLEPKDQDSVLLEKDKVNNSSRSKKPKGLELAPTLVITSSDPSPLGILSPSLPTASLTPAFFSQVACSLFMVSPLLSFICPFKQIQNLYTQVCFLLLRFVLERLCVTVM
# Method in brief: as §1
# ELF3 = molecular target: T5, ELF3 (Homo sapiens, UniProt P78545 1-371)
# T5 sequence: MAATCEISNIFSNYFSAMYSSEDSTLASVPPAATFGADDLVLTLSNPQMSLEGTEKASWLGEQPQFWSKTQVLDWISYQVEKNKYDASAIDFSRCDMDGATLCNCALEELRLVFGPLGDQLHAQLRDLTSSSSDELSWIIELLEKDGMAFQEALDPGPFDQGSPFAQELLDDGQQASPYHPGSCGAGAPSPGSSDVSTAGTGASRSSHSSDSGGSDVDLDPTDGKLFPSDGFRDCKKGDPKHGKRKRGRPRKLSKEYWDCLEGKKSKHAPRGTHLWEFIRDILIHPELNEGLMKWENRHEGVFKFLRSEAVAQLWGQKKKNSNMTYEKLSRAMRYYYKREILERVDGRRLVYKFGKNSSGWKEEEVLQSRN
# Method in brief: as §1
# ERG = molecular target: T6, ERG (Homo sapiens, UniProt P11308 1-479)
# T6 sequence: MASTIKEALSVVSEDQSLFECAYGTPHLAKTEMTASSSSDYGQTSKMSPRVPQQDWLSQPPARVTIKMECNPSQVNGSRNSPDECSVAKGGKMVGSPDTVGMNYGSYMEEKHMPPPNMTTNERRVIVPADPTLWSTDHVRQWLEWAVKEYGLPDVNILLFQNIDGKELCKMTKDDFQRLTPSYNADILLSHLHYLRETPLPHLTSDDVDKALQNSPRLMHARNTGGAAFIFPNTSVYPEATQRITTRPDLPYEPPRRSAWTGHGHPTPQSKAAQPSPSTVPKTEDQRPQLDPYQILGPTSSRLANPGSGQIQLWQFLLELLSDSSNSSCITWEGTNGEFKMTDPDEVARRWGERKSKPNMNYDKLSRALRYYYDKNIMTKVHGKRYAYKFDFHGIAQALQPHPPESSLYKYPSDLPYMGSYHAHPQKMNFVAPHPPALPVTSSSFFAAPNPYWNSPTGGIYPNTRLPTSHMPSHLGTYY
# Method in brief: as §1
# ELF1 = ELF1 (Homo sapiens, UniProt P32519 1-619)
# Method in brief: as §1
# SPIB = SPIB (Homo sapiens, UniProt Q01892 1-262)
# Method in brief: as §1
# ETV2 = molecular target: T7, ETV2 (Homo sapiens, UniProt O00321 1-342)
# T7 sequence: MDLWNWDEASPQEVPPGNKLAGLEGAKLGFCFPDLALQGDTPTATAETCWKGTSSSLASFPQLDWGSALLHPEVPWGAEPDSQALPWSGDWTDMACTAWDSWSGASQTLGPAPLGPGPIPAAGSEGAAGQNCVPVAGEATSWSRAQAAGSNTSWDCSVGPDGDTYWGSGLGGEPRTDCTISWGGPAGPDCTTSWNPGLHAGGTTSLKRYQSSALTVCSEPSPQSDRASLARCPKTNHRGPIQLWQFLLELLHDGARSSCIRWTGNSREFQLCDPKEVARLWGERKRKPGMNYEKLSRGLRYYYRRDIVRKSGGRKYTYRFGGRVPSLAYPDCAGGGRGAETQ
# Method in brief: as §1
# ETV3L = molecular target: T8, ETV3L (Homo sapiens, UniProt Q6ZN32 1-361)
# T8 sequence: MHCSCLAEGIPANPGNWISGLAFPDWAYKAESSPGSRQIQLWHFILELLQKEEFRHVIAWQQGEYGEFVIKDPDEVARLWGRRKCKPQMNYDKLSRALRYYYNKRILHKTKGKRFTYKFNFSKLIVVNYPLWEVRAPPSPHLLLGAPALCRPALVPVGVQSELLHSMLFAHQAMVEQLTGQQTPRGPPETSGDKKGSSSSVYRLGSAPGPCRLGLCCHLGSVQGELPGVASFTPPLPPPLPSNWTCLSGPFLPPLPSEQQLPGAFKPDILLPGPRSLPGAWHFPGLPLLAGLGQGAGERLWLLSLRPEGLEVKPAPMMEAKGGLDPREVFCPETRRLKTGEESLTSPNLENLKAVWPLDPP
# Method in brief: as §1
# ETV3 = molecular target: T9, ETV3 (Homo sapiens, UniProt P41162-2 1-143)
# T9 sequence: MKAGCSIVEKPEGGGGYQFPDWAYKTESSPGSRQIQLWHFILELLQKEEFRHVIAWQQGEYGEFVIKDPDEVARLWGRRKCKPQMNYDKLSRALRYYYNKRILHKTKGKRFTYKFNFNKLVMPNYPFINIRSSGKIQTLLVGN
# Method in brief: as §1
# ELF1, sequence (P32519 whole entry): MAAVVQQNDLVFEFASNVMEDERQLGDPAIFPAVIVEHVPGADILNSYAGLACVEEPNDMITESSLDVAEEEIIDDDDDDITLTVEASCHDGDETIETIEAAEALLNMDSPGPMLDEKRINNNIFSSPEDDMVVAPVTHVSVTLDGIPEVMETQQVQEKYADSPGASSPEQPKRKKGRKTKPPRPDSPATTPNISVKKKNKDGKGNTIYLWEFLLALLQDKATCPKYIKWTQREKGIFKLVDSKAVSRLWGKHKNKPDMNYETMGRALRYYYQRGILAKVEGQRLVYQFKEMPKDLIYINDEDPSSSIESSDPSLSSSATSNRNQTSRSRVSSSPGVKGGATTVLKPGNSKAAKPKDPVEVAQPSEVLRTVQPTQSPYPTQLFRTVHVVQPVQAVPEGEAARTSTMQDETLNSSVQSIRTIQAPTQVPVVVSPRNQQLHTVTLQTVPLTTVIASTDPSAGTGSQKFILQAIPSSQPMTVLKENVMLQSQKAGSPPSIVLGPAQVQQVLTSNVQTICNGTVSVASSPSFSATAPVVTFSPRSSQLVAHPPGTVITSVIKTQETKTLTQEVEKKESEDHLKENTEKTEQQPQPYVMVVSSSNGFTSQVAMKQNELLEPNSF
# SPIB, sequence (Q01892 whole entry): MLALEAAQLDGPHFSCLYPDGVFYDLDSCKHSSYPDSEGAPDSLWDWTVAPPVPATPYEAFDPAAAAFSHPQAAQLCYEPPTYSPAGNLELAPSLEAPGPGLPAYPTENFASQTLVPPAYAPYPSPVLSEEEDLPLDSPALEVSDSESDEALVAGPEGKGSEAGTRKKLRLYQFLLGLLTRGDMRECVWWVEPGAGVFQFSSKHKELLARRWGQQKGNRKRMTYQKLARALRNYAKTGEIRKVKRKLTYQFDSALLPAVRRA
sequence,measurement,setting,value
CTGGCG,binding signal,SPIC,"1.09 fold enrichment (6-mer frequency, TF over GST control)"
TGGTGA,binding signal,ELK1,"1.04 fold enrichment (6-mer frequency, TF over GST control)"
same,binding signal,EHF,"1.09 fold enrichment (6-mer frequency, TF over GST control)"
same,binding signal,SPIC,"1.02 fold enrichment (6-mer frequency, TF over GST control)"
same,binding signal,ELK4,"1.04 fold enrichment (6-mer frequency, TF over GST control)"
same,binding signal,ELF3,"1.03 fold enrichment (6-mer frequency, TF over GST control)"
ACGCCA,binding signal,SPIC,"1 fold enrichment (6-mer frequency, TF over GST control)"
GATAGT,binding signal,SPIC,"1.01 fold enrichment (6-mer frequency, TF over GST control)"
GCCCTG,binding signal,ELK1,"1.12 fold enrichment (6-mer frequency, TF over GST control)"
same,binding signal,ERG,"1 fold enrichment (6-mer frequency, TF over GST control)"
same,binding signal,ELF1,"1.06 fold enrichment (6-mer frequency, TF over GST control)"
same,binding signal,SPIB,"1.07 fold enrichment (6-mer frequency, TF over GST control)"
same,binding signal,SPIC,"1.11 fold enrichment (6-mer frequency, TF over GST control)"
same,binding signal,ELK4,"1.04 fold enrichment (6-mer frequency, TF over GST control)"
same,binding signal,ETV2,"1 fold enrichment (6-mer frequency, TF over GST control)"
same,binding signal,ETV3L,"1.08 fold enrichment (6-mer frequency, TF over GST control)"
same,binding signal,ETV3,"1.04 fold enrichment (6-mer frequency, TF over GST control)"
